Unmarked numbers belong to inactive results. Records with an inconclusive call do not appear. Where a call stands in place of a potency, no number is given. Activity calls are given as the source filed them. Unless noted, the call rests on the fitted dose curve.
Experiments:
[1] = Nuclear factor erythroid 2-related factor 2/antioxidant responsive element (Nrf2/ARE) small molecule agonists: qHTS cell viability counter screen in human keratinocytes (AID 1919968; active means well fitted curve in the direction sought with a large enough effect in the repeat runs; an effect the other way counts as inactive or inconclusive; further: nearly all actives have a fitted effect of over 55% in size)
In short: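 Cells of the KeratinoSens line were plated at 1,500 per well and left for 5 h before compound transfer from DMSO stocks. After a 23 h incubation (37 C, 5% CO2), CellTiter-Fluor was added. Signal was taken as fluorescence intensity 1 h later.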

[2] = Nuclear factor erythroid 2-related factor 2/antioxidant responsive element (Nrf2/ARE) small molecule agonists: luciferase reporter gene qHTS assay in human keratinocytes (AID 1919969); further: nearly all actives have a fitted effect of over 35% in size; further: potency means the concentration at half of the fitted maximal effect
[3] = molecular target: Gonadotropin-releasing hormone receptor (Homo sapiens) (UniProt P30968); assay: Human gonadotropin-releasing hormone receptor (GnRHR) small molecule agonists, calcium flux assay in GnRHR-HEK293 cells (AID 1920063); further: nearly all actives have a fitted effect of over 35% in size
Chain of Gonadotropin-releasing hormone receptor (Homo sapiens) (P30968 whole entry, looked up): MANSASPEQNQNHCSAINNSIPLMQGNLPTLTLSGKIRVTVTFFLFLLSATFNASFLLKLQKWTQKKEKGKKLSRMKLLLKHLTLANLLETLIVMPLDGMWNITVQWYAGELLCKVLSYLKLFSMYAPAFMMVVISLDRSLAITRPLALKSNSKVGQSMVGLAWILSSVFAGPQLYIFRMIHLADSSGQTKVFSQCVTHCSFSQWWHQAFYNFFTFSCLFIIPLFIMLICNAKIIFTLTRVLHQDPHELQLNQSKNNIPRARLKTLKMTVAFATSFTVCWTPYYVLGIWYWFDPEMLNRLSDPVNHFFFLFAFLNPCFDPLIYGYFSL
In short: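 Compounds dissolved in DMSO are pin-transferred onto dye-loaded GnRHR-HEK293 cells, which were seeded 18 h before at 37 C/5% CO2. Calcium signal is read as fluorescence intensity at 1 s intervals for 3 min.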

[4] = molecular target: KiSS-1 receptor (Homo sapiens) (UniProt Q969F8); assay: Human kisspeptin (KISS1R) small molecule agonists, calcium flux assay in KISS1R-HEK293 cells (AID 1920064; active means well fitted curve in the direction sought with a large enough effect in the repeat runs; an effect the other way counts as inactive or inconclusive)
Chain of KiSS-1 receptor (Homo sapiens) (Q969F8 whole entry, looked up): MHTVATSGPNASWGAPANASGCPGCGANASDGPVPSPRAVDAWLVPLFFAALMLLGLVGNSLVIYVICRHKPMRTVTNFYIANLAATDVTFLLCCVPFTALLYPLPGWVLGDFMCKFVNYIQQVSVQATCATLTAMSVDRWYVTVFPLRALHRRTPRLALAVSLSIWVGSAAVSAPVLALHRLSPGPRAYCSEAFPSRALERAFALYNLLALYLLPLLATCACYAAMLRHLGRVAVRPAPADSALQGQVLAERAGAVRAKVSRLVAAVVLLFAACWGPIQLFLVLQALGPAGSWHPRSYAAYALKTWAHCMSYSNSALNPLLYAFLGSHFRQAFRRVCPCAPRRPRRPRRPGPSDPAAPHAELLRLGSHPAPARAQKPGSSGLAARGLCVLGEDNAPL
In short: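 Cell line: HEK293, stable human KISS1R. Dye loading 1 h at 37 C after 18 h culture. Read: kinetic fluorescence, 480/540 nm, 3 min at 1 s intervals.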

[5] = G protein-coupled receptor (GPCR) small molecule agonists, calcium flux assay: HEK293 wild type cell line counter screen (AID 1920065)
In short: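 Tox21 10K compounds, 15 concentrations each in triplicate, pin-transferred in DMSO onto dye-loaded cells; kinetic read at 480/540 nm for 3 min, 1 s intervals.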

[6] = p53 small molecule agonists, cell-based qHTS assay with human liver microsomes (AID 1963577);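 further: p53 response element beta-lactamase reporter cells with liver microsomes plus NADPH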
In short: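 In this qHTS, p53 response-element beta-lactamase cells receive test compound together with a microsome/NADPH activating system (0.5 mg/mL final each) and are incubated 16 h at 37 C before LiveBLAzer fluorescence detection.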

[7] = p53 small molecule agonists, cell-based qHTS assay with rat liver microsomes (AID 1963578)
In short: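 Agonist mode in p53RE-bla reporter cells, with compounds co-incubated 16 h at 37 C alongside 0.5 mg/mL rat liver microsomes and 0.5 mg/mL NADPH (final), followed by a 2 h LiveBLAzer detection step.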

[8] = p53 small molecule agonists, cell-based qHTS assay with human liver microsomes: qHTS cell viability counter screen (AID 1963579); further: nearly all actives have a fitted effect of over 45% in size; further: potency means the concentration at half of the fitted maximal effect
In short: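 Metabolically activated exposure: compounds, human liver microsomes and NADPH (0.5 mg/mL final apiece) were added to p53RE-bla cells seeded 5 h earlier, left 16 h at 37 C, and then assessed for viability by CellTiter-Glo luminescence.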

[9] = p53 small molecule agonists, cell-based qHTS assay with rat liver microsomes: qHTS cell viability counter screen (AID 1963580); further: nearly all actives have a fitted effect of over 45% in size
In short: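 Counter screen for cytotoxicity under metabolic activation: rat liver microsomes and NADPH, 0.5 mg/mL final each, added with compounds to p53RE-bla HCT-116 cells; 16 h at 37 C, then ATP luminescence read.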

[10] = p53 small molecule agonists, cell-based qHTS assay: qHTS cell viability counter screen (AID 1963581); further: nearly all actives have a fitted effect of over 45% in size; further: potency means the concentration at half of the fitted maximal effect
In short: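 ATP content measured by luminescence in HCT-116 p53RE-bla cells treated 16 h at 37 C, same wells as the reporter screen.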

[11] = p53 small molecule agonists, cell-based qHTS assay (AID 1963582; active means well fitted activation curve with a large enough effect in the signal ratio in the repeat runs, not every such curve was filed as active; the % refers to the signal ratio)
In short: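 16 h compound exposure (37 C) of p53 response element–bla cells, preceded by 5 h recovery at 37 C/5% CO2; read-out via LiveBLAzer B/G FRET substrate, 2 h RT, fluorescence intensity.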

[12] = molecular target: 5-hydroxytryptamine receptor 2A (Homo sapiens) (UniProt P28223); assay: 5-hydroxytryptamine receptor 2A (HTR2A) small molecule antagonists, cell-based qHTS assay (AID 1963586); further: nearly all actives have a fitted effect of over 45% in size; further: potency means the concentration at half of the fitted maximal effect
Chain of 5-hydroxytryptamine receptor 2A (Homo sapiens) (P28223 whole entry, looked up): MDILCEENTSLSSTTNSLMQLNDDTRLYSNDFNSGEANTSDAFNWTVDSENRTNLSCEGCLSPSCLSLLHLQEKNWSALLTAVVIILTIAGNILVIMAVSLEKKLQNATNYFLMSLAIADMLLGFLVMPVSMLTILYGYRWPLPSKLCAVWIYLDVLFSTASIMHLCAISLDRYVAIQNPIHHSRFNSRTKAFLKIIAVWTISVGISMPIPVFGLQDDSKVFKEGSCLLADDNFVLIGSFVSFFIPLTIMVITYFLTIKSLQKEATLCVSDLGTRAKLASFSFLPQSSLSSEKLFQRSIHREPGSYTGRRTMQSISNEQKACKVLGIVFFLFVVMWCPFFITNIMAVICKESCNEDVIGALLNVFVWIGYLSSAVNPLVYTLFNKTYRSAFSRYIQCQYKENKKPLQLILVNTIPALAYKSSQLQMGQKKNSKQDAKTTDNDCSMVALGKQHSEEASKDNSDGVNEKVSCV
In short: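 CHO cells stably expressing human HTR2A were plated for 18 h at 37 C, then loaded with calcium dye for 1 h. Compounds were preincubated 5 min at room temperature before DOI (4 nM solution) was added. Kinetic fluorescence was read for 3 min.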

[13] = molecular target: 5-hydroxytryptamine receptor 2A (Homo sapiens) (UniProt P28223); assay: 5-hydroxytryptamine receptor 2A (HTR2A) small molecule agonists, cell-based qHTS assay (AID 1963587); further: nearly all actives have a fitted effect of over 30% in size
In short: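 HTR2A-CHO cells, plated 18 h at 37 C/5% CO2, dye-loaded 1 h at 37 C; compounds in DMSO added by pin tool (agonist mode). Intracellular calcium flux read as kinetic fluorescence on FDSS over 2 min at 1 s intervals.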

[14] = molecular target: Muscarinic acetylcholine receptor M1 (Homo sapiens) (UniProt P11229); assay: Cholinergic receptor muscarinic 1 (CHRM1) small molecule antagonists, cell-based qHTS assay (AID 1963588); further: nearly all actives have a fitted effect of over 40% in size
Chain of Muscarinic acetylcholine receptor M1 (Homo sapiens) (P11229 whole entry, looked up): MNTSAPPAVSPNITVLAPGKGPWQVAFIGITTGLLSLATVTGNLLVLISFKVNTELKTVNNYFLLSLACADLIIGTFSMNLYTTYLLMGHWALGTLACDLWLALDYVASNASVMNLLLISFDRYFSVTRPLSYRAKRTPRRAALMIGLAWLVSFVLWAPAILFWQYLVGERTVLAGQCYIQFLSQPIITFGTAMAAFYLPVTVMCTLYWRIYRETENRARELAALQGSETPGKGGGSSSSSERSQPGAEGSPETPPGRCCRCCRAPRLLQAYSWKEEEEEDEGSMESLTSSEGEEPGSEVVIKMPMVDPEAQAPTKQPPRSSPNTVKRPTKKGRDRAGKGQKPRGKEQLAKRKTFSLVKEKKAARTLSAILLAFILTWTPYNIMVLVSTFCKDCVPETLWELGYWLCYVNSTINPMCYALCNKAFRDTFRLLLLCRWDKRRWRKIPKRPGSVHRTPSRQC
In short: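 Compounds were tested at 15 concentrations in three independent runs. Dye-loaded CHRM1-CHO cells were exposed 5 min at room temperature before stimulation by acetylcholine added at 50nM. Intracellular calcium was read kinetically on FDSS for 3 min.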

[15] = molecular target: Muscarinic acetylcholine receptor M1 (Homo sapiens) (UniProt P11229); assay: Cholinergic receptor muscarinic 1 (CHRM1) small molecule agonists, cell-based qHTS assay (AID 1963589); further: nearly all actives have a fitted effect of over 35% in size
In short: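 Homogeneous fluorescence calcium flux, agonist mode. Human M1-expressing CHO cells; compound dosed at 15 concentrations, three independent runs; signal sampled every 1 sec.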

[16] = molecular target: D(2) dopamine receptor (Homo sapiens) (UniProt P14416); assay: Dopamine D2 receptor (DRD2) small molecule agonists, cell-based qHTS assay (AID 1963594); further: nearly all actives have a fitted effect of over 35% in size
Chain of D(2) dopamine receptor (Homo sapiens) (P14416 whole entry, looked up): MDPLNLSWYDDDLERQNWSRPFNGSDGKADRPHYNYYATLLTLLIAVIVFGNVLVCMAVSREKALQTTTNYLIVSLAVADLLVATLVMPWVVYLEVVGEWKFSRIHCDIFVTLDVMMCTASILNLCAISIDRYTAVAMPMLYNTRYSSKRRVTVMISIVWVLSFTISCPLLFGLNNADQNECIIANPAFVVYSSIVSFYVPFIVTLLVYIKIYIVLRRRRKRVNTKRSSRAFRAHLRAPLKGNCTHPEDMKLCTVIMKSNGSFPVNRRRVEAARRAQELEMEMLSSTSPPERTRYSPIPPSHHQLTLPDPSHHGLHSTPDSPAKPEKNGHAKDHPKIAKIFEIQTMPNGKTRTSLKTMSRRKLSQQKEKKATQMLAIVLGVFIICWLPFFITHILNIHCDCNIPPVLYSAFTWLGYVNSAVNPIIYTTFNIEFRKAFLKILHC
In short: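 HEK293 cells stably expressing DRD2 were cultured 24 h at 37 C, then given Ro20-1724 (0.1 mM final) and compounds for 10 min at room temperature. NKH477 (200nM) was then added for 30 min. cAMP was read by HTRF.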

[17] = molecular target: D(2) dopamine receptor (Homo sapiens) (UniProt P14416); assay: Dopamine D2 receptor (DRD2) small molecule antagonists, cell-based qHTS assay (AID 1963595; active means well fitted inhibition curve with a large enough effect in the signal ratio in the repeat runs, with a control signal flat; the % refers to the signal ratio)
In short: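 HEK293 cells stably expressing DRD2 were preincubated with 0.1 mM Ro20-1724, then with compound for 10 min at room temperature. Cells were stimulated with 200 nM NKH477 plus 12 nM quinpirole for 30 min, and cAMP was read by HTRF.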

[18] = molecular target: Beta-2 adrenergic receptor (Homo sapiens) (UniProt P07550); assay: Adrenergic beta2 receptor (ADRB2) small molecule antagonists, cell-based qHTS assay (AID 1963592); further: series mostly up to about 92 µM; nearly all actives have a fitted effect of over 50% in size
Chain of Beta-2 adrenergic receptor (Homo sapiens) (P07550 whole entry, looked up): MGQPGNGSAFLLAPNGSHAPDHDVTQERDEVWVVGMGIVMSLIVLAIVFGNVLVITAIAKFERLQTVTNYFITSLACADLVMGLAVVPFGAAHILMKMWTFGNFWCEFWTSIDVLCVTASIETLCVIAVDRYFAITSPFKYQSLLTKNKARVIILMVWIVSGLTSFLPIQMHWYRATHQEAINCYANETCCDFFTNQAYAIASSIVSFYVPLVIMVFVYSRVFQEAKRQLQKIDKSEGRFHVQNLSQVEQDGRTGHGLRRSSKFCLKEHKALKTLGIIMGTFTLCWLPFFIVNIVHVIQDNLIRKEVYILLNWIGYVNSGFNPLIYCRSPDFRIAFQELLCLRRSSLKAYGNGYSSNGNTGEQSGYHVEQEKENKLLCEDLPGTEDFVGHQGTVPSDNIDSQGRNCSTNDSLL
In short: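 Assay format: CHO-ADRB2 cells, 18-20hr seeding at 37C/5% CO2, then compound plus 1nM isoproterenol agonist mix for 0.5hr RT. Homogeneous time-resolved fluorescence cAMP detection after 1hr, expressed as 665/615 nm ratio.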

[19] = cAMP Responsive Elements (CRE) small molecule antagonists, cell-based qHTS assay (AID 1963591; active means well fitted inhibition curve with a large enough effect in the signal ratio in the repeat runs, not every such curve was filed as active; the % refers to the signal ratio)
In short: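 First, CRE-bla HEK293T cells settled 18 h at 37 C. Next, compound and 0.25 uM final NKH477 were applied for 3 h. Last, LiveBLAzer B/G substrate was loaded for 2 h at room temperature.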

[20] = cAMP Responsive Elements (CRE) small molecule agonists, cell-based qHTS assay (AID 1963590)
In short: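 HEK 293T cells stably bearing CRE-bla were plated at 2,000 cells per well and rested 18 h. Compounds, positive controls or DMSO were added for 3 h at 37 C. LiveBLAzer B/G substrate was then loaded for 2 h at room temperature.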

In the case of `Nc1ccccc1O`, the Potency [1] is reported as “inactive”, the Potency [2] is reported as 47.9 µM (active) and the Potency [3] is reported as “inactive”. The outcome [4] was “inactive”, the outcome [5] was “inactive” and the Potency [6] was “inactive”. The Potency [7] was “inactive”, the Potency [8] was 28.5 µM (active) and the Potency [9] was “inactive”. The Potency [10] was 32 µM (active), the Potency [11] was “inactive” and the Potency [12] was “inactive”. The Potency [13] was “inactive”, the Potency [14] was “inactive” and the Potency [15] was “inactive”. The Potency [16] was “inactive” and the Potency [17] was “inactive”.

For `CC(C)OC(=O)C(C)N(C(=O)c1ccccc1)c1ccc(F)c(Cl)c1` (centres undefined), the Potency [1] was “inactive”, the Potency [2] was “inactive” and the Potency [3] was “inactive”. For the same compound, the outcome [4] was “inactive”, the outcome [5] was “inactive” and the Potency [6] was “inactive”. For the same compound, the Potency [7] was “inactive”, the Potency [8] was “inactive” and the Potency [9] was “inactive”. For the same compound, the Potency [10] was “inactive”, the Potency [11] was “inactive” and the Potency [12] was “inactive”. The Potency [13] was “inactive”, the Potency [14] was “inactive” and the Potency [15] was “inactive”. The Potency [18] was “inactive”, the Potency [16] was “inactive” and the Potency [17] was “inactive”.

In the case of `O=S(=O)(O)c1ccc(Cl)cc1`, the Potency [1] is reported as “inactive”, the Potency [2] is reported as “inactive” and the Potency [3] is reported as “inactive”. For the same compound, the outcome [4] was “inactive”, the outcome [5] was “inactive” and the Potency [6] was “inactive”. The Potency [7] was “inactive”, the Potency [8] was “inactive” and the Potency [9] was “inactive”. The Potency [10] was “inactive”, the Potency [11] was “inactive” and the Potency [12] was “inactive”. For the same compound, the Potency [13] was “inactive”, the Potency [14] was “inactive” and the Potency [19] was “inactive”. The Potency [18] was “inactive”, the Potency [16] was “inactive” and the Potency [17] was “inactive”.

With `CCCCOCC(C)O` (centres undefined) the Potency [1] was “inactive”, the Potency [2] was “inactive” and the Potency [3] was “inactive”. The outcome [4] was “inactive”, the outcome [5] was “inactive” and the Potency [6] was “inactive”. For the same compound, the Potency [7] was “inactive”, the Potency [8] was “inactive” and the Potency [9] was “inactive”. For the same compound, the Potency [10] was “inactive”, the Potency [11] was “inactive” and the Potency [12] was “inactive”. For the same compound, the Potency [13] was “inactive”, the Potency [14] was “inactive” and the Potency [20] was “inactive”. For the same compound, the Potency [19] was “inactive”, the Potency [18] was “inactive” and the Potency [16] was “inactive”. The Potency [17] was “inactive”.

For `CC(C(=O)O)c1ccc(/C=C2\CCCCC2=O)cc1` (centres undefined), the Potency [1] was “inactive”, the Potency [2] was 23.7 µM (active) and the Potency [3] was “inactive”. The outcome [4] was “inactive”, the outcome [5] was “inactive” and the Potency [6] was “inactive”. The Potency [7] was “inactive”, the Potency [8] was “inactive” and the Potency [9] was “inactive”. For the same compound, the Potency [10] was “inactive”, the Potency [11] was “inactive” and the Potency [12] was “inactive”. For the same compound, the Potency [13] was “inactive”, the Potency [14] was “inactive” and the Potency [15] was “inactive”. For the same compound, the Potency [16] was “inactive” and the Potency [17] was “inactive”.

For `CC(C)Cc1ccc(C(C)C(=O)OCc2ccccn2)cc1` (centres undefined), the Potency [1] was “inactive”, the Potency [2] was “inactive” and the Potency [3] was “inactive”. For the same compound, the outcome [4] was “inactive”, the outcome [5] was “inactive” and the Potency [6] was “inactive”. For the same compound, the Potency [7] was “inactive”, the Potency [8] was “inactive” and the Potency [9] was “inactive”. The Potency [10] was “inactive”, the Potency [11] was “inactive” and the Potency [12] was 2.05 µM (active). For the same compound, the Potency [13] was “inactive”, the Potency [15] was “inactive” and the Potency [20] was “inactive”. The Potency [18] was “inactive” and the Potency [17] was “inactive”.

With `CC(C)(C)c1cc(C=O)cc(C(C)(C)C)c1O` the Potency [1] was “inactive”, the Potency [2] was “inactive” and the Potency [3] was “inactive”. The outcome [4] was “inactive”, the outcome [5] was “inactive” and the Potency [6] was “inactive”. The Potency [7] was “inactive”, the Potency [8] was “inactive” and the Potency [9] was “inactive”. For the same compound, the Potency [10] was “inactive”, the Potency [11] was “inactive” and the Potency [12] was “inactive”. The Potency [13] was “inactive”, the Potency [15] was “inactive” and the Potency [20] was “inactive”. The Potency [18] was “inactive”, the Potency [16] was “inactive” and the Potency [17] was “inactive”.

From PubChem BioAssay (Tox21)
